Results published in paper PMC4336329 (PLoS ONE, 2015).
Hit rate of the full screen: of about 310,000 compounds, about 14,000 (4.5%) showed an effect of 50% or more. Effects have a minus sign here. The entries come from a sample that favours strong results as a whole.

Molecular target: human ether-à-go-go-related gene (hERG) potassium channel (human, UniProt Q12809)
Test: primary screen, population patch clamp on CHO cells stably expressing hERG; higher = less effect of the substance
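Note: peak tail current of the secondary pulse compared with the same well before compound.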

Chain of human ether-à-go-go-related gene (hERG) potassium channel (Q12809 whole entry, looked up): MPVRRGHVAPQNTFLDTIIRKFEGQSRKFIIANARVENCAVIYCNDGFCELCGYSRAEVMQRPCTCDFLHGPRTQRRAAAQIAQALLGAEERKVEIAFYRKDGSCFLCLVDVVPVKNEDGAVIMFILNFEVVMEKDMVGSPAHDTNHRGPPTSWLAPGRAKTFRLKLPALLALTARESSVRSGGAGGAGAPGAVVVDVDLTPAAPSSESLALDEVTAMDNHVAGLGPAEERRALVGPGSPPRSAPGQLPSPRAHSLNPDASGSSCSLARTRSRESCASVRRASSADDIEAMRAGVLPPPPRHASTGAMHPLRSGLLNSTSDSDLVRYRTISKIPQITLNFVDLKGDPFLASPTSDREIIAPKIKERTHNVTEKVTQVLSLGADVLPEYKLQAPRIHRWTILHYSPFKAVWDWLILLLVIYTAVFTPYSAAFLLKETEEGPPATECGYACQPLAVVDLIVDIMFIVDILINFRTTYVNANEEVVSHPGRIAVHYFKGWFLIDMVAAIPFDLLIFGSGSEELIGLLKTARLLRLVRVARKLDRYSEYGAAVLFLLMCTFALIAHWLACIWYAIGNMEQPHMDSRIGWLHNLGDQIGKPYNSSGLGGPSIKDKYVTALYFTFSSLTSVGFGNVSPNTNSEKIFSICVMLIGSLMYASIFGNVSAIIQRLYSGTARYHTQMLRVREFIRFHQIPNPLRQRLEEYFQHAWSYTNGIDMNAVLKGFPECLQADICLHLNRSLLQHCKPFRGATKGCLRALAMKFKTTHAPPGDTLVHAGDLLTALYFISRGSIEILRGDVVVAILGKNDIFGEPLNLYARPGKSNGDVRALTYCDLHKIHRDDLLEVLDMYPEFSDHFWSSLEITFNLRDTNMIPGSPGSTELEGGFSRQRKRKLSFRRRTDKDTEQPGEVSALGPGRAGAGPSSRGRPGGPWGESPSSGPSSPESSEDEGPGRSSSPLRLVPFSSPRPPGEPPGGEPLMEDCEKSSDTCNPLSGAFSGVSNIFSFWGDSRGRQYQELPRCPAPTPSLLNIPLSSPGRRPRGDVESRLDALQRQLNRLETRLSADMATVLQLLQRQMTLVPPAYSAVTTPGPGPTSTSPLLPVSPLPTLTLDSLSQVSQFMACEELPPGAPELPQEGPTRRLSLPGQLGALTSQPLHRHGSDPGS

Row | Structure (SMILES) | hERG current change (%, negative = inhibition) at 10uM [%]
1 | CC(C)(O)C#Cc1ccc(C(=O)Nc2ccc3c(c2)OCO3)s1 | 22.7
2 | CC(=O)c1ccc(OCC(C)Oc2ccc(C#N)cc2)cc1 (stereo not drawn) | -62.8
3 | Cc1cc2ccccc2c(=O)n1CC(=O)NCC1COc2ccccc2O1 (stereo not drawn) | 0.464
4 | O=C(CN1CCN(Cc2ccc(Cl)cc2)CC1)N/N=C/c1c[nH]c2ccccc12 | -52.9
5 | Cc1cc(C)n(-c2nc(C)nc(NCc3ccccc3)n2)n1 | -86.9
6 | O=C(CSc1nnc2ccc(-c3ccc(F)cc3)nn12)N1CCCC1 | -13.5
7 | Clc1cccc(Cl)c1OCCCCN1CCCCC1.O=C(O)C(=O)O | -40.8
8 | Cc1ccc(C)c(-n2c(Cc3cc(=O)[nH]c(=O)[nH]3)nnc2SCC(=O)NCc2ccco2)c1 | 4.83
9 | COc1ccc(CC(=O)N2N=C(C)CC2(O)c2cccnc2)cc1OC (stereo not drawn) | -17
10 | O=C(Cc1ccccc1)N/N=C/C=C/c1ccccc1[N+](=O)[O-] | 1.71
11 | CC(=O)Nc1ccc2c(c1)OCCOCCOc1cc(NC(C)=O)ccc1OCCOCCOCCO2 | -2.81
12 | COC(=O)c1cc(OC)c(OC)cc1NC(=S)N1CCN(Cc2ccccc2)CC1 | 6.28
13 | CCOc1ccc(NC2OCC(O)C(O)C2O)c([N+](=O)[O-])c1 (stereo not drawn) | 33.2
14 | CCn1nc(NS(=O)(=O)c2ccccc2)c2cc3cc(C)ccc3nc21 | 3.38
15 | O=C(N/C(=C/c1ccc(Br)cc1)C(=O)N1CCCC1)c1ccccc1F | -71.5
16 | O=C(CSc1nnc2ccccn12)NC(=O)NC1CCCC1 | 13.4
17 | O=C1C(C2=NC(C(=O)O)C3C(=O)N(c4ccc(Cl)cc4)C(=O)C23)=C(O)c2ccccc21 (stereo not drawn) | 2.54
18 | O=C(/C=C\Nc1cccc(F)c1)c1cccs1 | 11.7
19 | Cl.c1ccc2c(N3CCNCC3)nsc2c1 | -5.8
20 | COC(=O)C1=C(c2cccc(C#N)c2)C[C@@H]2CC[C@H]1N2C(=O)N1CCC(C)CC1 | -17.1
21 | CC(=O)c1ccc(N2CCN(C(=O)[C@H](C)NC(=O)c3ccccc3Cl)CC2)cc1 | -9.57

Row | Structure (SMILES) | hERG current change (%, negative = inhibition) at 10uM [%]
22 | Fc1cccc(CSc2nc3ncccc3[nH]2)c1 | 4.28
23 | O=C(C1CCC1)N1CCN(c2ccccc2)CC1 | 13.6
24 | Cc1ccc(NC(=O)c2sc3nc(N4CCOCC4)c4c(c3c2N)CC(C)(C)OC4)cc1 | 5.7
25 | COc1ccc(CNC(=O)C(C)N2C(=O)NC(c3ccccc3)(c3ccccc3)C2=O)cc1 (stereo not drawn) | -86.5
26 | CC(Sc1ccccc1)C(=O)Nc1ccc(N2CCOCC2)cc1 (stereo not drawn) | -7.09
27 | O=C(c1ccc(-c2ccccc2)cc1)N1CCN(c2ccccc2F)CC1 | 7.96
28 | CC1CN(C2=Nc3cccc4cccc2c34)CC(C)O1 (stereo not drawn) | -47.6
29 | COc1ccc(-c2cc(=[NH+]c3cccc(C(=O)O)c3)c3cc(C)ccc3o2)cc1.[O-][Cl+3]([O-])([O-])[O-] | -0.536
30 | CC(Sc1nnc(-c2ccc(OC(F)F)cc2)n1N)C(=O)NCC1CCCO1 (stereo not drawn) | -24.2
31 | FC(F)(F)C1CCCN(c2nsc3ccccc23)C1 (stereo not drawn) | 19.1
32 | C=CCn1c(SCC(=O)O)nc2sc(CC)cc2c1=O | 13.8
33 | COc1ccc(S(=O)(=O)Cc2ccc(C(=O)N3CCN(c4ccccc4F)CC3)o2)cc1 | -52.8
34 | COc1ccc(C(CNC(=O)c2ccc(NS(=O)(=O)c3ccc(F)c(C)c3)cc2)N(C)C)cc1 (stereo not drawn) | -25.8
35 | O=C(c1cccnc1)N1c2ccccc2Sc2ccccc21 | -18.1
36 | Cc1ccccc1C(=O)N1CCC(C(=O)N2CCN(c3ncccn3)CC2)CC1 | 7.94
37 | C=CCn1c(COc2ccc(Cl)cc2)nnc1SCc1ccc(C#N)cc1 | -69.8
38 | COc1ccc(OC)c(CCNC(=O)c2ccc3c(=O)[nH]c4c(C(=O)NC(C)C)sc(=S)n4c3c2)c1 | 21.2
39 | Cl.OC(c1ccccc1)(c1ccccc1)C1CN2CCC1CC2 (stereo not drawn) | -45.2
40 | Cc1onc(-c2c(F)cccc2Cl)c1C(=O)OCC(=O)NCc1ccco1 | 5.77
41 | Cc1nn(-c2ccccc2)c(C)c1NC(=O)COC(=O)c1cccc(OC(F)F)c1 | -38.1
42 | CN(C)S(=O)(=O)c1cccc(C(=O)NCCNC(=O)c2cccc(S(=O)(=O)N(C)C)c2)c1 | 15.9

Row | Structure (SMILES) | hERG current change (%, negative = inhibition) at 10uM [%]
43 | Cc1cc(C)n2ncnc2n1 | 2.2
44 | Cc1nnc(NC(=O)CSc2ccc(-c3ccccn3)nn2)s1 | 12.1
45 | O=C(Nc1cccnc1)c1cc(F)c(F)cc1Cl | 19.7
46 | COc1ccc2c3n(nc2c1)CCN=C3c1ccc(C)cc1 | -14.3
47 | CCOc1ccccc1NC(=O)CSc1nnc2ccc(-c3ccccn3)nn12 | 2.41
48 | CN(C)C/C=C/C(O)(c1ccccc1)c1ccccc1 | -61.5
49 | CCC(=O)OCCn1c(Br)nc2c1c(=O)[nH]c(=O)n2C | -0.796
50 | O=C(NCCCl)Nc1cccnc1Cl | 12.2
51 | NNC(=O)CN1C(=O)CN=C(c2ccccc2)c2cc(Br)ccc21 | -5.51
52 | COc1ccc(N2CC(C(=O)Nc3ccc(S(=O)(=O)N4CCOCC4)cc3)CC2=O)cc1 (stereo not drawn) | 13.4
53 | Cc1nc2scc(C)n2c(=O)c1S(=O)(=O)NCC1CCN(Cc2ccc(Cl)cc2)CC1 | -50.1
54 | O=C(CCCN1C(=O)c2cccc3cccc(c23)C1=O)N1CCN(c2ccc(F)cc2)CC1 | -1.91
55 | CCc1nc(N=Nc2c(O)[nH]c3ccccc23)c2c3c(sc2n1)CCC3 | 13.7
56 | CN1CCN(C(=O)c2ccccc2N(Cc2ccccc2)S(=O)(=O)c2ccccc2)CC1 | -8.4
57 | COc1cc(CN2CC3CC(C2)c2cccc(=O)n2C3)cc(OC)c1OC (stereo not drawn) | -6.41
58 | CC(=O)Nc1ccc(C(=O)CSc2nc3ccccc3n2CC(=O)N2CCCC2)cc1 | 11.1
59 | O=C(NC1CCCC1)c1ccc(CSc2nc3ccncc3n2Cc2ccc(F)cc2)cc1 | -40.7
60 | CC(O)[C@H]1CNC(=O)C(=O)N1CCc1cccc(F)c1 (stereo partly drawn) | 21
61 | COc1ccc(C(=O)NCCNc2nc3cc(C)c(C)cc3cc2C)cc1 | 7.22
62 | CCOC(=O)N1CCC(N2Cc3cccc(C(=O)Nc4ccccc4OC)c3C2=O)CC1 | -79.2
63 | Cc1ccc(NC(=O)CN(C)C2CCCCC2)cc1Br.Cl | -28.8

Row | Structure (SMILES) | hERG current change (%, negative = inhibition) at 10uM [%]
64 | COc1cc(-c2noc(C)n2)cc(OC)c1OC | 13.4
65 | CCN(CC)CCNC(=O)C1c2ccccc2C(=O)N(C)C1c1cn(C)c2ccccc12 (stereo not drawn) | -19.5
66 | CC1CCCN(C(=O)Nc2cccc(NC(=O)N3CCCC(C)C3C)c2)C1C (stereo not drawn) | 0.168
67 | CCn1cc(CN2CCc3c([nH]c4ccccc34)C2c2cccc(OC)c2)c(C)n1 (stereo not drawn) | -57.3
68 | CCn1cc(CN2CCC(C(=O)Nc3cccc(-c4cccc(OC)c4)c3)CC2)c(C)n1 | -46.3
69 | Oc1ccc(/C=N/N(Cc2ccccc2)c2ccccc2)cc1 | 35.8
70 | CCN(CC)CCNC(=O)c1cc2ccccc2nc1Cl | 43.4
71 | O=C(CCN1C(=O)c2ccccc2C1=O)NCc1ccccc1 | 10.2
72 | O=C(C[n+]1ccccc1)Nc1nc2ccccc2s1.[Cl-] | 0.223
73 | COc1ccc(OC)c(S(=O)(=O)N2CCN(Cc3ccccc3)CC2)c1 | 2.05
74 | CCNC(=S)N1CCN(CCN2C(=O)c3cccc4cccc(c34)C2=O)CC1 | 0.247
75 | CSc1ccccc1C(=O)C1CCCN(Cc2cnn(-c3ccccc3)c2)C1 (stereo not drawn) | -67.4
76 | O=c1[nH]c(C2CC2)nc2sc3c(c12)CCCC3 | 15.8
77 | CCOCCCNC(=S)N1CCN(C(=O)C(=O)Nc2ccc(C(=O)OC)cc2)CC1 | -40.6
78 | Cc1nn(C(=O)c2ccco2)c(C)c1Sc1ccc(Br)cc1 | -4.64
79 | CN(c1ccc(OCC(=O)N2CCN(c3ccc(F)cc3)CC2)cc1)S(=O)(=O)c1cccs1 | -58.7
80 | CCc1ccc(NC(=S)NC2CCN(Cc3ccccc3)CC2)cc1 | -36.9
81 | CC(C)N1CCC(N2CCN(Cc3ccc4nsnc4c3)CC2CCO)CC1 (stereo not drawn) | -8.62
82 | O=C(Nc1ccccc1F)C1CCN(S(=O)(=O)c2cccnc2)CC1 | 9.24
83 | CCN(CC(=O)NCc1ccc(F)cc1)CC(=O)Nc1cc(S(=O)(=O)N(C)C)ccc1C | -75.6
84 | COc1ccc(CN(C)C(=O)C(Cc2ccccc2)NC(=O)c2ccccc2)c(OC)c1 (stereo not drawn) | -13.5
